Assay results: the supplement of paper PMC9694430

Columns and labels:
Test in all cases: thermal shift delta Tm vs DMSO control; higher = stronger stabilization (binding)
Conditions in all cases: 12.5 µM; protein concentration 2 µM
[1] = tested on: LOC_OS01G01410-cb001
In short: (§1)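 The melting temperature shift given here is a triplicate mean, measured against protein that received only DMSO. Melting temperatures came from Boltzmann fits of differential scanning fluorimetry data on E. coli-expressed, purified rice kinase domain constructs. Each 19.5 μl well contained 2 μM kinase, 100 mM potassium phosphate pH 7.5, 150 mM NaCl, 10% glycerol, 5 × SYPRO Orange and compound in DMSO. Plates were scanned from 25°C to 95°C at 0.05°C/s.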

[2] = tested on: LOC_OS01G02750-cb003
In short: as §1

[3] = tested on: LOC_OS01G10900-cb004
In short: as §1

[4] = tested on: LOC_OS01G13800-cb001
In short: as §1

[5] = tested on: LOC_OS01G14860-cb001
In short: as §1

[6] = tested on: LOC_OS01G21960-cb002
In short: as §1

[7] = tested on: LOC_OS01G39600-cb002
In short: as §1

[8] = tested on: LOC_OS01G48390-cb002
In short: as §1

[9] = tested on: LOC_OS01G51400-cb002
In short: as §1

[10] = tested on: T1, LOC_OS01G52050-cb004
T1 sequence (whole entry): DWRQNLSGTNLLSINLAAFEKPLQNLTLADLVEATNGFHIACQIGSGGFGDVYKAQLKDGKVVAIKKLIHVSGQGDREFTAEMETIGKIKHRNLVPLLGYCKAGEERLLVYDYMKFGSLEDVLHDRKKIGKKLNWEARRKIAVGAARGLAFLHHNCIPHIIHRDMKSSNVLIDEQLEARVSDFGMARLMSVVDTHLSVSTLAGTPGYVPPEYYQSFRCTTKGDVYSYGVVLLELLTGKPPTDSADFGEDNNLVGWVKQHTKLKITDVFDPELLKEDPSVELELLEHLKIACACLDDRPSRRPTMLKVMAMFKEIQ
In short: as §1

[11] = tested on: LOC_OS01G57100-cb003
In short: as §1

[12] = tested on: LOC_OS01G60330-cb001
In short: as §1

[13] = tested on: LOC_OS01G60700-cb002
In short: as §1

[14] = tested on: LOC_OS01G63280-cb003
In short: as §1

[15] = tested on: LOC_OS01G67340-cb003
In short: as §1

[16] = tested on: LOC_OS01G70970-cb002
In short: as §1

[17] = tested on: LOC_OS02G07810-cb001
In short: as §1

[18] = tested on: LOC_OS02G08530-cb003
In short: as §1

[19] = tested on: LOC_OS02G14120-cb001
In short: as §1

[20] = tested on: LOC_OS02G17970-cb001
In short: as §1

| Structure (SMILES) | thermal shift delta Tm [1] [°C] | thermal shift delta Tm [2] [°C] | thermal shift delta Tm [3] [°C] | thermal shift delta Tm [4] [°C] | thermal shift delta Tm [5] [°C] | thermal shift delta Tm [6] [°C] | thermal shift delta Tm [7] [°C] | thermal shift delta Tm [8] [°C] | thermal shift delta Tm [9] [°C] | thermal shift delta Tm [10] [°C] | thermal shift delta Tm [11] [°C] | thermal shift delta Tm [12] [°C] | thermal shift delta Tm [13] [°C] | thermal shift delta Tm [14] [°C] | thermal shift delta Tm [15] [°C] | thermal shift delta Tm [16] [°C] | thermal shift delta Tm [17] [°C] | thermal shift delta Tm [18] [°C] | thermal shift delta Tm [19] [°C] | thermal shift delta Tm [20] [°C] |
| --- | --- | --- | --- | --- | --- | --- | --- | --- | --- | --- | --- | --- | --- | --- | --- | --- | --- | --- | --- | --- |
| O=C(Nc1nc2cccc(-c3ccc(CN4CCS(=O)(=O)CC4)cc3)n2n1)C1CC1 [Filgotinib (GLPG0634)] | 0.4 | 0.46 | 0.17 | 0.3 | 0.5 | 0.89 | -0.06 | 0.26 | 0.32 | 1.03 | 1.32 | 2.66 | 0.53 | 0.12 | 0.43 | 0.37 | 0.52 | 0.93 | 2.91 | 0.47 |
| CCc1cnn2c(NCc3ccc[n+]([O-])c3)cc(N3CCCC[C@H]3CCO)nc12 | 0.61 | 2.64 | 0.06 | 0.02 | 3.51 | 0.49 | -0.18 | 0.7 | 0.2 | 0.32 | 1.62 | 1.64 | 0.78 | 0.34 | -0.24 | 0.27 | 1.17 | 0.89 | 0.57 | 0.96 |
| FC(F)(F)c1ccc(CNc2ccc(Cc3c[nH]c4ncc(Cl)cc34)cn2)cn1 [Pexidartinib (PLX3397)] | 1.9 | 3.35 | 3.09 | 0.85 | 1.22 | 2.07 | 2.41 | 6.28 | 0.37 | 10.2 | 1.87 | 3.92 | 0.67 | 2.9 | 3.78 | 2.89 | 1.03 | 3.22 | 9.87 | 2.01 |
| O=C(NCc1ccccc1)c1csc(Nc2ccncn2)n1 [Thiazovivin] | 0.06 | 1.66 | 2.94 | 1.01 | 3.98 | 2.52 | 0.44 | 0.4 | 0.24 | 2.17 | 1.74 | 1.17 | 0.63 | 0.81 | 0.47 | 0.09 | 1.58 | 0.69 | 0.71 | 1.26 |
| CN(C)CCOc1ccc(-c2nc(-c3ccncc3)c(-c3ccc4c(c3)CC/C4=N\O)[nH]2)cc1 | 1.77 | 0.07 | 3.19 | 0.05 | 0.42 | -0.07 | 0.16 | 1.16 | 0.46 | 0.22 | 1.76 | 0.92 | 0.49 | 0.02 | -0.45 | 0.15 | 1.2 | 0.96 | -0.05 | -0.1 |
| CCCCCCCCCCCCCCCCOP(=O)([O-])OCC[N+](C)(C)C [Miltefosine] | -6.86 | -17.5 | -2.68 | -7.38 | -3.1 | -5.94 | -5.77 | -3.18 | -3.78 | -6.22 | -11.3 | -3.63 | -6.31 | -4.06 | -4.33 | -8.33 | -3.73 | -3.69 | -6.59 | -5.83 |
| CC(C)N(CCC(=O)c1ccc2ccccc2c1)Cc1ccccc1 | -0.06 | -5.16 | 1.63 | -1.25 | -0.01 | 0.24 | -2.79 | 0.53 | -0.18 | -7.43 | 1.6 | -0.95 | 1.89 | -2.65 | -0.6 | -5.39 | 0.33 | -1.55 | -2 | 5.17 |
| CN1CCN(c2ccc3nc(-c4c(N)c5c(F)cccc5[nH]c4=O)[nH]c3c2)CC1 [Dovitinib (TKI-258) Dilactic Acid] | 5.85 | 2.07 | 4.46 | -0.49 | 1.65 | 3.5 | 4.66 | 3.4 | 0.79 | 6.33 | 1.5 | 13.5 | 1.33 | 1.22 | 6.31 | 7.56 | 1.75 | 4.53 | 6.88 | 0.5 |
| CCOC(=O)c1cnc2ccc(-c3cncc(NS(=O)(=O)c4ccccc4)c3)cn12 | 1.19 | 2.3 | 1.17 | 0.29 | 0.13 | 1.06 | 0.33 | 0.35 | 0.6 | 0.54 | 2.2 | 0.95 | 1.04 | 0.47 | 0.76 | 0.2 | 1.1 | 1.79 | -0.08 | 0.87 |
| C[C@@H]1CN(C(=O)c2ccc(NC(=O)c3cc(O[C@H](C)c4c(Cl)ccc(F)c4Cl)c(N)nn3)cc2)C[C@H](C)N1 [Ensartinib (X-396)] | 2.83 | 1.44 | 2.67 | -0.39 | 0.08 | 0.04 | 0.4 | 5.02 | -0.19 | 3.28 | 4.79 | -0.22 | 0.66 | -0.05 | 7.25 | 0.84 | 0.09 | 2.29 | 12 | 0.57 |
| COc1cc2c(c(OC)c1OC)-c1c(cc3c(c1OC)OCO3)CC(C)C(C)C2 (stereo not given) [Schisandrin B (Sch B)] | 0.01 | -0.07 | 0.21 | -0.06 | 0.19 | 0.19 | -3.57 | 0.18 | 0.24 | -0.05 | 0.61 | 0.33 | 0.75 | 0.34 | -0.14 | 0.46 | 0.64 | 0.6 | 0.07 | 0.95 |
| O=c1cc(N2CCOCC2)oc2c(-c3ccccc3)cccc12 | 1.06 | -0.94 | 3.69 | 0.14 | 0.93 | 0.79 | 0.29 | 1.24 | 0.33 | 0.42 | 0.48 | 1.07 | 1.31 | 0.43 | -0.28 | 0.36 | 1.28 | 0.91 | 0.08 | 0.84 |
